The text below walks through data of PubChem BioAssay (NCATS).

The target of experiment [1] is Lysosomal acid glucosylceramidase (Homo sapiens) (UniProt P04062). Nature of the experiment: Glucocerebrosidase-p2 (AID 348; in the data active = potency below about 10 µM; note: potency is the fitted concentration of half-maximal effect). To be noted: purified GBA, blue fluorogenic substrate, 40 min. In outline:
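Normal human glucocerebrosidase (0.2 nM) with blue fluorogenic substrate (80 uM final) in citrate/phosphate pH 5.9 with 10mM sodium taurocholate, 0.01% tween-20; 40 min RT, NaOH/glycine stop; fluorescence Ex 365/Em 440; AC50 from a titration from 0.6 nM upwards.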

Experiment [2] in a line: AP1 Signaling Pathway (AID 357). Note: % is set by controls: 0 for no effect and ±100 for the full control effect. To be noted: ME-180 AP-1-bla reporter, EGF-induced, beta-lactamase ratio, 5 h; at 7.69 µM (top of the series) unless noted. In a few lines:
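ME-180 cells with beta-lactamase reporter under AP-1 response element, stimulated with EC50 EGF; compounds tested in titration series, 5 h at 37 °C. CCF4 substrate added 2.5 h at room temperature; 460/530 nm emission ratio gave %activity and AC50.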

Experiment [3] is described as follows: NFAT Signaling Pathway (AID 444).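 Note: carbachol stimulus at about its EC50 of 1 µM final; % is set by controls: 0 for no effect and ±100 for the full control effect.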 To be noted: Jurkat NFAT-bla M1, carbachol, beta-lactamase ratio, 5 h; at 7.69 µM (top of the series) unless noted. In a few lines:
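Read-out: CCF4 FRET ratio (460 nm/530 nm) after 1 h RT dye loading, used for %activity and AC50 from titration series. Cells: Jurkat NFAT-β-lactamase/M1 line, treated with compound plus 1 uM carbachol for 5 h, 37 °C.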

Experiment [4] in a line: Stat Signaling Pathway (AID 446).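 Note: ME-180 cervical cancer cells given 40 pM IL-6 alongside compound; SIE-controlled beta-lactamase reporter measured as 460/530 nm FRET emission ratio; % is set by controls: 0 for no effect and ±100 for the full control effect.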 To be noted: ME-180 (cervical carcinoma) SIE beta-lactamase reporter, IL-6 stimulated, 5 h; at 7.69 µM (top of the series) unless noted. In a few lines: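 FRET read-out (405 nm excitation, 460/530 nm emission) of a beta-lactamase reporter under a STAT-inducible element in ME-180 cervical carcinoma cells. Cells with compound receive 40 pM IL-6 for 5 h. Values are normalised to AC90 stimulation and AC90 JAK-inhibitor controls.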

In experiment [5] the target is Glucocorticoid receptor (Homo sapiens) (UniProt P04150). Nature of the experiment: GR-GFP Redistribution (AID 450;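 active = compounds whose dose series gives a full or clear partial fitted curve of increased nuclear translocation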; note: potency is the fitted concentration of half-maximal effect). To be noted: U2OS GR-GFP nuclear translocation, laser cytometry, 2 h.
For experiment [6] the target is unchanged. Put plainly: GR-EFC Redistribution (AID 451; calls by dose curve; note: potency is the fitted concentration of half-maximal effect). To be noted: CHO-K1 GR-EFC translocation, beta-gal luminescence, 2 h. In a few lines:
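Translocation of GR-ED fusion to nuclear EA restores b-gal, read by luminescence after 1 h room-temperature detection. Engineered CHO-K1 biosensor cells, 1,000/well, exposed 2 h at 37 C to titrations up to 46 uM final.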

Experiment [7] deals with Mitogen-activated protein kinase 10 (Mus musculus) (UniProt Q61831). Nature of the experiment: JNK3 AlphaScreen Assay (AID 530).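 Note: kinase came from lysate of stimulated human HepG2 cells; signal reports phosphorylation of biotinylated GST-cJun 1-79 at Ser73 with 10 µM ATP; % is set by controls: 0 for no effect and ±100 for the full control effect.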 To be noted: JNK3 lysate, c-Jun phosphorylation; series mostly up to 11.4 µM. In a few lines:
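Kinase buffer: 20 mM Tris-HCl pH 7.6, 10 mM MgCl2, 1 mM DTT, 0.1 mM Na3VO4, 0.01% Tween-20; ATP 10 uM. Substrate biotin-GST-cJun(1-79), enzyme from activated HepG2 lysates. Detection by Ser73 phospho-antibody AlphaScreen.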
For orientation: In Alpha technology, singlet oxygen from a donor bead excites a nearby acceptor bead.

Experiment [8] deals with 3',5'-cyclic-AMP phosphodiesterase 4B (Homo sapiens) (UniProt Q07343). Put plainly: qHTS Assay for Inhibitors of PDE-IV (AID 607; active = well fitted activation curve with a large enough effect in the main read-out, with a control signal flat, not every such curve was filed as active; note: % of control where 0% means no effect). To be noted: HEK293 ACTOne CNG channel cells, membrane potential fluorescence; series mostly up to 22.9 µM. In outline:
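Cell-based read-out of cAMP via a modified cyclic nucleotide-gated channel and membrane potential dye (535/590 nm) in HEK293 cells expressing PDE4 endogenously. Compounds tested up to 22.9 uM final; 100 uM RO 20-1724 reference.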
(In qHTS, concentration-response curves come from the screen itself.)

Experiment [9] has as its target Cytochrome P450 2D6 (Homo sapiens) (UniProt P10635). Nature of the experiment: qHTS Assay for Inhibitors and Substrates of Cytochrome P450 2D6 (AID 891; active = well fitted curve in the direction sought with a large enough effect; an effect the other way counts as inactive or inconclusive; note: nearly all actives have a fitted effect of over 60% in size; note: potency is the fitted concentration of half-maximal effect). To be noted: recombinant CYP2D6, luciferin-ME EGE luminescence; series mostly up to 11.4 µM. In outline:
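Luminescent read-out of luciferin formed by 5 nM human CYP2D6 demethylating 30 uM Luciferin-ME EGE (Km level) over 60 min at room temperature after NADPH regeneration addition. Data normalized to full inhibition by 1.43 uM quinidine.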

Experiment [10] concerns the target Cytochrome P450 3A4 (Homo sapiens) (UniProt P08684). Put plainly: qHTS Assay for Activators of Cytochrome P450 3A4 (AID 885; active = well fitted curve in the direction sought with a large enough effect; an effect the other way counts as inactive or inconclusive; note: nearly all actives have a fitted effect of over 65% in size). To be noted: recombinant CYP3A4, Luciferin-PPXE luminescence, 60 min; series mostly up to 11.4 µM. In a few lines:
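Luminescent readout of luciferin formed from 25 uM Luciferin-PPXE (KM level) by 20 nM CYP3A4 in 200 mM KPO4, with 60 min NADPH-driven reaction at room temperature after 10 min compound exposure. Ketoconazole (57 uM) defined 100% inhibition.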

For experiment [11], the target named is Cytochrome P450 2C19 (Homo sapiens) (UniProt P33261). Put plainly: qHTS Assay for Inhibitors and Substrates of Cytochrome P450 2C19 (AID 899; active = well fitted curve in the direction sought with a large enough effect; an effect the other way counts as inactive or inconclusive; note: nearly all actives have a fitted effect of over 60% in size; note: potency is the fitted concentration of half-maximal effect). To be noted: recombinant CYP2C19, luciferin-H EGE luminescence; series mostly up to 11.4 µM. In a few lines:
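Luminescence readout of luciferin formed from 10uM Luciferin-H EGE (KM level) by 5 nM CYP2C19 in 50mM KPO4. 60 min NADPH-driven reaction at 37C after 10 min compound preincubation; data scaled to 57uM ketoconazole inhibition.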

Experiment [12] deals with Cytochrome P450 2C9 (Homo sapiens) (UniProt P11712). Put plainly: qHTS Assay for Inhibitors and Substrates of Cytochrome P450 2C9 (AID 883; active = well fitted curve in the direction sought with a large enough effect; an effect the other way counts as inactive or inconclusive; note: nearly all actives have a fitted effect of over 60% in size; note: potency is the fitted concentration of half-maximal effect). To be noted: recombinant CYP2C9, luciferin-H luminescence, 60 min; series mostly up to 11.4 µM. In a few lines: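 Luminescent read-out of deoxyluciferin hydroxylation, normalized to 57uM sulphaphenazole (AC100). Reaction: 10nM enzyme, 100uM Luciferin-H (equal to KM), 25mM KPO4, 10 min compound preincubation, then 60 min with NADPH regeneration, both at 37C.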

The target of experiment [13] is Cytochrome P450 3A4 (Homo sapiens) (UniProt P08684). Put plainly: qHTS Assay for Inhibitors and Substrates of Cytochrome P450 3A4 (AID 884; active = well fitted curve in the direction sought with a large enough effect; an effect the other way counts as inactive or inconclusive; note: potency is the fitted concentration of half-maximal effect; nearly all actives have a fitted effect of over 50% in size). To be noted: recombinant CYP3A4, Luciferin-PPXE luminescence; series mostly up to 57.1 µM. In a few lines:
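Luminescent readout of luciferin produced by CYP3A4 (20 nM) dealkylation of Luciferin-PPXE, 25 uM (its KM). NADPH-driven reaction ran 60 min at RT after 10 min compound preincubation; data scaled to 57 uM ketoconazole as 100% inhibition.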

Unmarked numbers belong to inactive results. Results filed as inconclusive are left out. Activity calls are given as the source filed them. Unless noted, calls come from the whole dose curve; as a rule, active = well fitted curve in either direction with a large enough effect (not every such curve was filed as active); inconclusive = small, poorly fitted or top-dose-only effect, or another doubt; inactive = flat fitted curve, though single readings scatter.

Sequence of Cytochrome P450 3A4 (Homo sapiens) (P08684 whole entry, looked up): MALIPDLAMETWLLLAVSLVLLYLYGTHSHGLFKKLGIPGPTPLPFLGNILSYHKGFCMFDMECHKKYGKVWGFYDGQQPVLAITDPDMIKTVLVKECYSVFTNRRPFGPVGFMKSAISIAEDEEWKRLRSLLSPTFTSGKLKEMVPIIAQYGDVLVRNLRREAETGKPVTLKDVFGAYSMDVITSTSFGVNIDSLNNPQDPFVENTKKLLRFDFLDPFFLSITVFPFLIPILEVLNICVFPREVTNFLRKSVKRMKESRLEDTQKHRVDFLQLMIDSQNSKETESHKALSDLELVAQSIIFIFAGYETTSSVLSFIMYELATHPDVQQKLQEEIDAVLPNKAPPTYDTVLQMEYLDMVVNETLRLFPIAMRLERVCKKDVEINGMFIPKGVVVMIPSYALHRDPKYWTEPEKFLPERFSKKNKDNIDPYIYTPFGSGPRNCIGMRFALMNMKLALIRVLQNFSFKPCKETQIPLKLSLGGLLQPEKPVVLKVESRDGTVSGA
Sequence of Cytochrome P450 2D6 (Homo sapiens) (P10635 whole entry, looked up): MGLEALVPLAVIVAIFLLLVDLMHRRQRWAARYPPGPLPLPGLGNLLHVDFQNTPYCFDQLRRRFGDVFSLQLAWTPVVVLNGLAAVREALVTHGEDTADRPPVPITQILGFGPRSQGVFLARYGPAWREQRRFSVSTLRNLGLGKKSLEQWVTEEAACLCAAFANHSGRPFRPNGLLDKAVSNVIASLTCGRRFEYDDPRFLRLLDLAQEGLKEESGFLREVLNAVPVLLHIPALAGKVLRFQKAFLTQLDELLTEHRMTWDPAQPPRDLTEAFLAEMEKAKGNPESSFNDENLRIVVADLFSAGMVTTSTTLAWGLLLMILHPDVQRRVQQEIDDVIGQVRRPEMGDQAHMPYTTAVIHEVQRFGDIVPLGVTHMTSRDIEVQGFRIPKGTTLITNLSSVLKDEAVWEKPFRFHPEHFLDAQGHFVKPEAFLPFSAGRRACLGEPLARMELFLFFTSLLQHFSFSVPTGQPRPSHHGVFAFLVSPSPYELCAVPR
Sequence of 3',5'-cyclic-AMP phosphodiesterase 4B (Homo sapiens) (Q07343 whole entry, looked up): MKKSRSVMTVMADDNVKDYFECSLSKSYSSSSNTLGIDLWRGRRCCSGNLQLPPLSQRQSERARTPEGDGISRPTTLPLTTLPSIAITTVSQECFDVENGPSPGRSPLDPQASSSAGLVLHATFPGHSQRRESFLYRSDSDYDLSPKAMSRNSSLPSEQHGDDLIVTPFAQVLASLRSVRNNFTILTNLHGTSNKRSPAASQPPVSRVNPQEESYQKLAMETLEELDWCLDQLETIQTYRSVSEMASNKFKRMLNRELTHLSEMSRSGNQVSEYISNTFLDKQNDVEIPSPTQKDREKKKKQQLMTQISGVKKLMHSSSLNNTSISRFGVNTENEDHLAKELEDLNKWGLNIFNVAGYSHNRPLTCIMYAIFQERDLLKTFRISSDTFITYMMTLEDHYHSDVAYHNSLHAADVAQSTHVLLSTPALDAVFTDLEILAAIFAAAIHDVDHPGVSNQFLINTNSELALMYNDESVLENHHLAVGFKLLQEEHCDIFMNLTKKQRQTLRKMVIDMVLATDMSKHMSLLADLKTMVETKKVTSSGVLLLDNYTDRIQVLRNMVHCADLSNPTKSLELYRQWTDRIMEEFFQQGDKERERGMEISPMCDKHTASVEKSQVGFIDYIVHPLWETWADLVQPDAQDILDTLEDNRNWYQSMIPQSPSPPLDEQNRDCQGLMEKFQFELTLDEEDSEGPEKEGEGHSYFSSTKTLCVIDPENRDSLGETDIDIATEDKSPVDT
Sequence of Glucocorticoid receptor (Homo sapiens) (P04150 whole entry, looked up): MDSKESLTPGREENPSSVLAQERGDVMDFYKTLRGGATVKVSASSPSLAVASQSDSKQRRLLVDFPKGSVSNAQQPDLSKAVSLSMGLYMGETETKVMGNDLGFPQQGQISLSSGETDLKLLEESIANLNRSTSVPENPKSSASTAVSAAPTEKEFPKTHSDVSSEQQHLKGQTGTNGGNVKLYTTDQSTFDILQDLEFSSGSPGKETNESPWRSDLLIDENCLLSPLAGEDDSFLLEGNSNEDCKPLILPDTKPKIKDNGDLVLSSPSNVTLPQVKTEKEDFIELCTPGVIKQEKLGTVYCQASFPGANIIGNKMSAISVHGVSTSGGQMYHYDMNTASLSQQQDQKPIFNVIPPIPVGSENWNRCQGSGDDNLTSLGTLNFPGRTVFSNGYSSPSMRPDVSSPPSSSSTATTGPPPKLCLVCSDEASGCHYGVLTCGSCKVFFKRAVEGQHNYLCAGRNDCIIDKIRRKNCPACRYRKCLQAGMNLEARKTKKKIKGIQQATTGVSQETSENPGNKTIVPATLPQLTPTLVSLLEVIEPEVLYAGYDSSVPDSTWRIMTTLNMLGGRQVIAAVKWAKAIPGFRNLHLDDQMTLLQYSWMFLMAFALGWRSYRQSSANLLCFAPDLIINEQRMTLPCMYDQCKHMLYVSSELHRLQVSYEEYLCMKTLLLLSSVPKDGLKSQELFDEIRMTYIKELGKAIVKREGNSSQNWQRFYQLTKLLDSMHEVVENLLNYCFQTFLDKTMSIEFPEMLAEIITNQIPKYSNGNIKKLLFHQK
Sequence of Lysosomal acid glucosylceramidase (Homo sapiens) (P04062 whole entry, looked up): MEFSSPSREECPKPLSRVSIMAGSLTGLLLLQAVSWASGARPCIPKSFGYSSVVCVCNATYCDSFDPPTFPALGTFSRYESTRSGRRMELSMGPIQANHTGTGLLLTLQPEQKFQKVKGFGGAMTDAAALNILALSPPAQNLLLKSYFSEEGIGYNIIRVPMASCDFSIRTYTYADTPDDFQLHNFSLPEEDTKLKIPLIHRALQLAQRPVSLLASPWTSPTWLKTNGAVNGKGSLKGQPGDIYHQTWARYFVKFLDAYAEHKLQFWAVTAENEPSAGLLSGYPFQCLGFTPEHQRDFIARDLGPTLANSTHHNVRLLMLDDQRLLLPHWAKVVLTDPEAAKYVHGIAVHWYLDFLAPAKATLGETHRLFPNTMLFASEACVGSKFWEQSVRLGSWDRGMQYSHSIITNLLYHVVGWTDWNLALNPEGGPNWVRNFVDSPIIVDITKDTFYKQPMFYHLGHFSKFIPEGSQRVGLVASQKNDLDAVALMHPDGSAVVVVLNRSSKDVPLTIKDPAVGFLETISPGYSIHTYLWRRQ
Sequence of Cytochrome P450 2C19 (Homo sapiens) (P33261 whole entry, looked up): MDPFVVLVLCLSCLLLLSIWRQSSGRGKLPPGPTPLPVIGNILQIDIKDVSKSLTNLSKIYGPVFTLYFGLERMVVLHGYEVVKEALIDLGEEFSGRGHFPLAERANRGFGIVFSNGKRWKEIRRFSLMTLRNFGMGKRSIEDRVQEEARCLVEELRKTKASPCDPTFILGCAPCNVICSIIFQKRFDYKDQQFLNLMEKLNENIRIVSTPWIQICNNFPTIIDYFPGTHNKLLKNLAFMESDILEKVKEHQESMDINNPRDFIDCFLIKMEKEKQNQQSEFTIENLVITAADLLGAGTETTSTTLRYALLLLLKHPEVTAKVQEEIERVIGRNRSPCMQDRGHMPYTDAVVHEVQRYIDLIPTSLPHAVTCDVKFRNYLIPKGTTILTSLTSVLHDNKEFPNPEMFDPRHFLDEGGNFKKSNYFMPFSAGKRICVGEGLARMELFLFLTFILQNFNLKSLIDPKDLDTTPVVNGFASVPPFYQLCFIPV
Sequence of Cytochrome P450 2C9 (Homo sapiens) (P11712 whole entry, looked up): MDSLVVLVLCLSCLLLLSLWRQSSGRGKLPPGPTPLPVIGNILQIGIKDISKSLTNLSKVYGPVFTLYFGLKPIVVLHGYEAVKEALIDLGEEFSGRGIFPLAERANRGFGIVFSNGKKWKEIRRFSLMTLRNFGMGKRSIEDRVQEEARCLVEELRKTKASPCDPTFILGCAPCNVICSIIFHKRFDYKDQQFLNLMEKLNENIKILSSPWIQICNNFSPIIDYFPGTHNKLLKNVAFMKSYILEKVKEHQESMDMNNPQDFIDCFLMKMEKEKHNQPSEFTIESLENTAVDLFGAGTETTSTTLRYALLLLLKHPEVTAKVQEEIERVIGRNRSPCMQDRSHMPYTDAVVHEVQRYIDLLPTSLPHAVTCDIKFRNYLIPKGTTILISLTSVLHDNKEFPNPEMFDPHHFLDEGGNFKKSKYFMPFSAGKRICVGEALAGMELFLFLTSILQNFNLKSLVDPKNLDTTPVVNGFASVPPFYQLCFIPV

Consider `CN(C)c1ncnc2c1ncn2CCn1cnc2c(N(C)C)ncnc21`, for which the Potency in experiment [1] was more than 11.4 µM; in [5], more than 46 µM; in experiment [6], more than 9.22 µM. Also, the activity change, negative = inhibition in experiment [2] and in experiment [3] was 7.13% in each case. For the same molecule, the activity, negative = inhibition in [4] is 11.6%. In addition, the Potency entry in experiment [7], in experiment [8] and in [9] was “inactive” throughout.
As to `c1cncc(CNCc2cccnc2)c1`, the Potency in experiment [1] was more than 11.4 µM; in experiment [5], more than 46 µM; in [6], more than 9.22 µM. Further, the activity change, negative = inhibition in experiment [2] was -1.94%; in [3] it was 2.26%. Moreover, in experiment [4], the activity, negative = inhibition was 12.4%. Further, the Potency result in experiment [7], in [8] and in experiment [9] was “inactive” each time.
Turning to `Br/C(=N\Nc1nn[nH]n1)c1ccncc1`, the Potency is more than 11.4 µM in experiment [1], more than 46 µM in experiment [5] and more than 9.22 µM in experiment [6]. Also, the activity change, negative = inhibition was 9.43% in [2] and 24.2% in experiment [3]. Moreover, the activity, negative = inhibition in experiment [4] is 1.9%. In addition, the Potency result in experiment [7], in [8], in [10] and in experiment [9] was “inactive” in each case.
For the molecule `Clc1ccc(CSC2=NCCN2)cc1Cl`, the Potency is more than 11.4 µM in experiment [1], more than 46 µM in experiment [5], more than 9.22 µM in experiment [6] and 3.16 µM (active) in experiment [9]. For the same molecule, the results for the activity change, negative = inhibition in [2] and in experiment [3] were -9.06% and -19.4%, respectively. Also, in experiment [4], the activity, negative = inhibition is -8%. Moreover, the Potency entry in experiment [7] and in experiment [8] was “inactive” throughout.
Take `FC(F)(F)c1nc2nc(Cl)c(Cl)nc2n1CCCN1CCOCC1`: the Potency in experiment [1] is more than 11.4 µM; in [5], more than 46 µM; in experiment [6], more than 9.22 µM. The activity change, negative = inhibition was 9.81% in [2] and -3.79% in experiment [3]. Besides, the activity, negative = inhibition in experiment [4] is 2.08%. The Potency result in experiment [7], in experiment [8] and in experiment [10] was “inactive” in each case.
Regarding `CC(=O)n1c(COS(C)(=O)=O)nc2ccccc21`, the values for the Potency in experiment [1], in experiment [5] and in experiment [6] were more than 11.4 µM, more than 46 µM and more than 9.22 µM, respectively. For the same molecule, the activity change, negative = inhibition in experiment [2] was -2.19%; in [3], 8.51%. In addition, the activity, negative = inhibition in [4] is -1.19%. Also, the Potency entry in experiment [7], in [8] and in experiment [10] was “inactive” throughout.
On to `Cc1cc2c(cc1C)NC1=C(N2)O[C@H](c2c[nH]c3ccc(COc4ccccc4)cc23)C1=O`, for which the Potency was more than 11.4 µM in [1], more than 46 µM in [5], more than 9.22 µM in experiment [6] and 0.501 µM (active) in experiment [11]. Also, the activity change, negative = inhibition was -28.4% in [2] and 2.39% in [3]. Further, the activity, negative = inhibition in experiment [4] is -5.89%. In addition, the Potency result in [7], in experiment [8] and in experiment [10] was “inactive” each time.
In the case of `S=C(Nc1ccc2c(c1)Cc1ccccc1-2)Nc1ccc2c(c1)Cc1ccccc1-2`, the Potency was more than 11.4 µM in experiment [1], more than 46 µM in experiment [5] and more than 9.22 µM in experiment [6]. Besides, the activity change, negative = inhibition was -4.53% in [2] and 9.24% in [3]. For the same molecule, the activity, negative = inhibition in experiment [4] is 3.09%. Further, the Potency result in experiment [7], in experiment [8] and in experiment [10] was “inactive” in each case.
Consider `O=C1c2ccccc2C(=O)c2c1ccc(N1C(=O)c3ccccc3C1=O)c2-c1c(N2C(=O)c3ccccc3C2=O)ccc2c1C(=O)c1ccccc1C2=O`, for which the Potency was more than 11.4 µM in [1], more than 46 µM in experiment [5] and more than 9.22 µM in experiment [6]. Also, the activity change, negative = inhibition was -8.78% in experiment [2] and -22.9% in experiment [3]. Besides, the activity, negative = inhibition in [4] was 12%. The Potency result in experiment [7], in [8], in experiment [12], in experiment [9] and in experiment [11] was “inactive” throughout.
Consider `COc1ccc(-c2nc3cnc(Oc4ccccc4)nc3n(C3CC3)c2=O)cc1`, for which the results for the Potency in experiment [1], in [5] and in experiment [6] were more than 11.4 µM, more than 9.22 µM and more than 46 µM, respectively. The results for the activity change, negative = inhibition in [2] and in experiment [3] were -23.1% and 15.1%, respectively. Also, the activity, negative = inhibition in experiment [4] is 4.9%. Also, the Potency entry in [7], in experiment [8] and in experiment [10] was “inactive” throughout.
Turning to `C[C@@H](C(=O)O)/C(=C/c1ccc2c(c1)OCO2)C(=O)O`, the Potency is more than 11.4 µM in [1], more than 46 µM in experiment [5], more than 9.22 µM in [6] and 2.51 µM (active) in experiment [12]. The activity change, negative = inhibition is -12.8% in [2] and 1.64% in experiment [3]. Also, the activity, negative = inhibition in [4] was -5.22%. The Potency entry in experiment [7], in [8] and in experiment [10] was “inactive” in each case.
In the case of `CC1(C)N=C(N)N=C(N)N1c1cccc(OCc2cccc(N)c2)c1`, the Potency in experiment [1] was more than 11.4 µM; in [5], more than 46 µM; in [6], more than 9.22 µM; in experiment [9], 2.51 µM (active). The activity change, negative = inhibition was 11.8% in experiment [2] and -27.5% in [3]. In addition, the activity, negative = inhibition in experiment [4] was -3.01%. Moreover, the Potency entry in experiment [7] and in [8] was “inactive” throughout.
For the molecule `CN1CCC(n2[nH]c(-c3ccccc3)c(Cc3ccccc3)c2=O)CC1`, the Potency is more than 11.4 µM in [1], more than 46 µM in experiment [5], more than 9.22 µM in experiment [6] and 3.98 µM (active) in [13]. For the same molecule, the figures for the activity change, negative = inhibition in experiment [2] and in experiment [3] were -1.32% and -82.4% (active), respectively. The activity, negative = inhibition in [4] was 11.1%. Further, the Potency result in experiment [7], in experiment [8] and in experiment [10] was “inactive” throughout.
As to `O=C(O)c1ccccc1-c1ccccc1C(=O)Nc1ccc2c(c1)[nH]c(=O)c1ccccc12`, the Potency in [1] was more than 11.4 µM; in experiment [5], more than 46 µM; in experiment [6] it was more than 9.22 µM. For the same molecule, the values for the activity change, negative = inhibition in experiment [2] and in [3] were -4.06% and 1.08%, respectively. Further, the activity, negative = inhibition in experiment [4] is -25.4%. Moreover, the Potency result in [7], in experiment [8] and in [10] was “inactive” throughout.
